Consider four molecules from PubChem BioAssay (EPA / NIEHS).

Read-out in assay [1]: Matrix Metallopeptidase 9 (MMP9), MMP9 (gene 4318)
Kind of assay: BSK_KF3CT_MMP9: BioMAP Diversity Plus: KF3CT Assay for Matrix Metallopeptidase 9 (MMP9) Biomarker Activity (AID 2283074).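 As to AC50: MMP9 protein level quantified by ELISA in the co-culture.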 Particulars: primary human keratinocytes with fibroblasts; actives raise or lower the signal. Put shortly:
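Keratinocyte plus foreskin fibroblast human primary skin co-culture was dosed with chemical and MMP-9 was quantified by ELISA 24 h later. Bidirectional curve fitting used DMSO as negative control and activity baseline.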

Read-out in assay [2]: urokinase plasminogen activator (uPA), PLAU (gene 5328)
Kind of assay: BSK_KF3CT_uPA: BioMAP Diversity Plus: KF3CT Assay for urokinase plasminogen activator (uPA) Biomarker Activity (AID 2283075). The following applies: primary human keratinocytes with fibroblasts; actives raise or lower the signal. Put shortly:
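Human keratinocyte plus foreskin fibroblast primary co-culture exposed to chemical for 24 h. uPA levels were quantified by ELISA, and activity was fitted bidirectionally against a DMSO negative-control baseline.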

Read-out in assay [3]: CD40, CD40 (gene 958)
Description: BSK_LPS_CD40: BioMAP Diversity Plus: LPS Assay for CD40 Biomarker Activity (AID 2283076). The following applies: primary human HUVEC with PBMC; actives raise or lower the signal. Put shortly:
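Using a multiplexed primary human co-culture (umbilical vein endothelium plus PBMC), CD40 was read by ELISA 24 h after dosing, with cytotoxicity tracked by sulforhodamine B staining of parallel cultures and activity fitted bidirectionally versus DMSO.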

Read-out in assay [4]: E-selectin (Homo sapiens) (UniProt P16581)
Description: BSK_LPS_Eselectin: BioMAP Diversity Plus: LPS Assay for Eselectin Biomarker Activity (AID 2283077). Particulars: primary human HUVEC with PBMC; actives raise or lower the signal. The method, boiled down:
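Dose chemical onto LPS-driven HUVEC/PBMC co-culture; after 24 h, run ELISA for E-selectin; fit up- and down-going responses relative to DMSO control.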

Read-out in assay [5]: Interleukin-8 (IL8), CXCL8 (gene 3576)
Description: BSK_LPS_IL8: BioMAP Diversity Plus: LPS Assay for Interleukin-8 (IL8) Biomarker Activity (AID 2283078). The following applies: primary human HUVEC with PBMC; actives raise or lower the signal. Put shortly:
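In this LPS system, chemical-treated human umbilical vein endothelium/PBMC co-cultures were harvested at 24 h for IL-8 ELISA.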

Assay [6] in a line: BSK_LPS_SRB: Viability Assessment in the BioMAP Diversity Plus: LPS Assay (AID 2283079).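 Also: total protein by sulforhodamine B absorbance as a cytotoxicity measure; measured one day after compound addition; fitted in both directions against DMSO so loss or gain of signal counts.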 The following applies: primary human HUVEC with PBMC. Put shortly: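 Cytotoxicity endpoint in human endothelial–PBMC co-culture: 24 h exposure, then SRB (0.1%) staining, 560 nm read.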
Read-out in assay [7]: Interleukin-1 alpha (IL1a), IL1A (gene 3552)
Kind of assay: BSK_LPS_IL1a: BioMAP Diversity Plus: LPS Assay for Interleukin-1 alpha (IL1a) Biomarker Activity (AID 2283080). Particulars: primary human HUVEC with PBMC; actives raise or lower the signal. Put shortly: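 Primary human HUVEC and PBMC co-culture stimulated with LPS is dosed and harvested at 24 h. Both increases and decreases in ELISA-measured IL-1a are scored relative to DMSO.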

Read-out in assay [8]: Monocyte Chemoattractant Protein-1 (MCP1), CCL2 (gene 6347)
Description: BSK_LPS_MCP1: BioMAP Diversity Plus: LPS Assay for Monocyte Chemoattractant Protein-1 (MCP1) Biomarker Activity (AID 2283081).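 As to AC50: secreted MCP-1 protein quantified by ELISA in culture supernatant.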 The following applies: primary human HUVEC with PBMC; actives raise or lower the signal. The method, boiled down: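 Values derive from bidirectional fitting against DMSO of ELISA-measured MCP-1 in a human primary endothelial and mononuclear cell co-culture, 24 h after chemical addition under LPS activation.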

A short description of assay [9]: BSK_LPS_PGE2: BioMAP Diversity Plus: LPS Assay for Prostaglandin E2 (PGE2) Biomarker Activity (AID 2283082). The following applies: primary human HUVEC with PBMC; actives raise or lower the signal. Put shortly: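 LPS-activated HUVEC/PBMC co-culture; cmpd dosed, 24 h; PGE2 by ELISA; bidirectional fit vs DMSO; SRB (0.1%, TCA-fixed, 560 nm) in parallel plates for overt cytotox.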

Read-out in assay [10]: Macrophage colony-stimulating factor (MCSF), CSF1 (gene 1435)
Kind of assay: BSK_LPS_MCSF: BioMAP Diversity Plus: LPS Assay for Macrophage colony-stimulating factor (MCSF) Biomarker Activity (AID 2283083). Particulars: primary human HUVEC with PBMC; actives raise or lower the signal. Put shortly: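 Bidirectional fit versus DMSO of ELISA-measured M-CSF in co-cultured human umbilical vein endothelial cells and PBMC, sampled 24 h after dosing.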

Read-out in assay [11]: Tissue Factor, F3 (gene 2152)
Kind of assay: BSK_LPS_TissueFactor: BioMAP Diversity Plus: LPS Assay for Tissue Factor Biomarker Activity (AID 2283084). The following applies: primary human HUVEC with PBMC; actives raise or lower the signal. Put shortly:
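Read-out: CD142 ELISA, 24 h. System: LPS-driven human endothelial/PBMC co-culture. Analysis: up- or down-signal fitted against DMSO.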

Read-out in assay [12]: Tumor necrosis factor (Homo sapiens) (UniProt P01375)
Description: BSK_LPS_TNFa: BioMAP Diversity Plus: LPS Assay for Tumour Necrosis Factor alpha (TNFa) Biomarker Activity (AID 2283085). Particulars: primary human HUVEC with PBMC; actives raise or lower the signal. The method, boiled down: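 Read-out is ELISA of TNFa in primary human endothelial cell–PBMC co-cultures at 24 h after compound. Activity in either direction was fitted against DMSO.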

Read-out in assay [13]: Vascular cell adhesion molecule 1 (VCAM1), VCAM1 (gene 7412)
Kind of assay: BSK_LPS_VCAM1: BioMAP Diversity Plus: LPS Assay for Vascular cell adhesion molecule 1 (VCAM1) Biomarker Activity (AID 2283086). The following applies: primary human HUVEC with PBMC; actives raise or lower the signal. Put shortly: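 HUVEC + PBMC co-culture, LPS system; compound 24 h; VCAM-1 by ELISA; bidirectional fit vs DMSO control; parallel SRB (0.1%, TCA-fixed, 560 nm) for cytotoxicity.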

Read-out in another assay: CD38, CD38 (gene 952)
Kind of assay: BSK_SAg_CD38: BioMAP Diversity Plus: SAg Assay for CD38 Biomarker Activity (AID 2283087). The following applies: primary human HUVEC with PBMC; actives raise or lower the signal. The method, boiled down: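 Human HUVEC plus PBMC co-culture stimulated with superantigen; CD38 measured by ELISA 24 h after chemical dosing. Fluorescence read-out, bidirectional fit against DMSO; cytotoxicity tracked in parallel by SRB and Alamar Blue.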

Read-out in assay [14]: CD40, CD40 (gene 958)
Kind of assay: BSK_SAg_CD40: BioMAP Diversity Plus: SAg Assay for CD40 Biomarker Activity (AID 2283088). Particulars: primary human HUVEC with PBMC; actives raise or lower the signal. Put shortly: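 Endpoint derived by fitting increases or decreases versus DMSO controls. CD40 is detected by fluorescence ELISA in a human vascular co-culture of endothelium and PBMC at 24 h.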

Read-out in another assay: CD69, CD69 (gene 969)
Kind of assay: BSK_SAg_CD69: BioMAP Diversity Plus: SAg Assay for CD69 Biomarker Activity (AID 2283089).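 As to AC50: cell surface CD69 protein quantified by ELISA with fluorescence detection.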 Particulars: primary human HUVEC with PBMC; actives raise or lower the signal. Put shortly: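 Endothelial/PBMC co-culture; chemical added; 24 h incubation; CD69 ELISA with fluorescence detection; bidirectional fit vs DMSO.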

Read-out in assay [15]: Monocyte Chemoattractant Protein-1 (MCP1), CCL2 (gene 6347)
Kind of assay: BSK_SAg_MCP1: BioMAP Diversity Plus: SAg Assay for Monocyte Chemoattractant Protein-1 (MCP1) Biomarker Activity (AID 2283090). The following applies: primary human HUVEC with PBMC; actives raise or lower the signal. The method, boiled down: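 MCP-1 levels in the endothelial–PBMC SAg co-culture were quantified by ELISA at 24 h post-dosing; both increases and decreases versus DMSO scored. Cytotoxicity monitored by SRB total protein in parallel cultures.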

Read-out in assay [16]: E-selectin (Homo sapiens) (UniProt P16581)
Description: BSK_SAg_Eselectin: BioMAP Diversity Plus: SAg Assay for Eselectin Biomarker Activity (AID 2283091). Particulars: primary human HUVEC with PBMC; actives raise or lower the signal. Put shortly: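 Endpoint values derive from bidirectional fitting relative to DMSO, using ELISA-measured E-selectin in a human vascular co-culture (umbilical vein endothelium plus PBMC) sampled 24 h after dosing.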

Read-out in assay [17]: Monokine induced gamma interferon (MIG), CXCL9 (gene 4283)
Kind of assay: BSK_SAg_MIG: BioMAP Diversity Plus: SAg Assay for Monokine induced gamma interferon (MIG) Biomarker Activity (AID 2283092). Particulars: primary human HUVEC with PBMC; actives raise or lower the signal. Put shortly: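 Measures CXCL9 protein by ELISA in a human vascular primary-cell co-culture (umbilical vein endothelium with PBMC) 24 h after chemical addition. Activity is scored up or down from the DMSO control.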

Activity calls are given as the source filed them. The calls were made as follows: active = hit-call score of the fitted dose curve at least 0.9, where 1 is the maximum; inactive = score below 0.9.

Chain of E-selectin (Homo sapiens) (P16581 whole entry, looked up): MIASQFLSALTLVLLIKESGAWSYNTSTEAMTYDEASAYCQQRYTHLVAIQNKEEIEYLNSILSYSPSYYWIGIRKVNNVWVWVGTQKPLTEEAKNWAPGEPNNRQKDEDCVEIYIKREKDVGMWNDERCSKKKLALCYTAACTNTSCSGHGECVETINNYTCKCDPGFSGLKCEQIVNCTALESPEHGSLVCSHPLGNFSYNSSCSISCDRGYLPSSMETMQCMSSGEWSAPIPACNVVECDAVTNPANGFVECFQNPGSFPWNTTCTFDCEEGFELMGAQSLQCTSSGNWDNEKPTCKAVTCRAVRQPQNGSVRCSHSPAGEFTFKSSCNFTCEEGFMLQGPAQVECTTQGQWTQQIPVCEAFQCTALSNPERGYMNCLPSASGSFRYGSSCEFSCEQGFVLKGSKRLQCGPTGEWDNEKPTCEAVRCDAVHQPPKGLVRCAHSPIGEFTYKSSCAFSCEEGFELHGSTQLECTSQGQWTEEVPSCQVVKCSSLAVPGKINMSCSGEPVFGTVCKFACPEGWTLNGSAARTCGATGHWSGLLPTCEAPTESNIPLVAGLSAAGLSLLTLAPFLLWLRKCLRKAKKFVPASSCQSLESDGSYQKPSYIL
Chain of Tumor necrosis factor (Homo sapiens) (P01375 whole entry, looked up): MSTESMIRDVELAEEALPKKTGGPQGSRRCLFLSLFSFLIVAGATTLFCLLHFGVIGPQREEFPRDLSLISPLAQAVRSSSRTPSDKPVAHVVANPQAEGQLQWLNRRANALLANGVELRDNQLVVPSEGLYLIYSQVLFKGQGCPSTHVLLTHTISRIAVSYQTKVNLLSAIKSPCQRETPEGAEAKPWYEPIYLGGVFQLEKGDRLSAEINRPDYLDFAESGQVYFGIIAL

On to `CC(C)(C)c1csc(-c2cc3cc(OCc4ccccc4CC(=O)O)ccc3o2)n1`, for which the concentration at half-maximal activity (AC50) (in general, the concentration at which the activity in the assay is half-maximal) was 13.7 µM (active) in assay [1]; 20.7 µM (active) in assay [2]; 20.7 µM (active) with CD40, CD40 (gene 958) [3]; 30.9 µM (active) in [4]; 20.9 µM (active) in assay [6]; 20.5 µM (active) in [7]. In addition, the AC50 in assay [8] was 22.6 µM (active); in assay [10], 27.2 µM (active); in assay [12], 17.7 µM (active); in assay [13], 18.8 µM (active); with CD38, CD38 (gene 952), 17.9 µM (active); with CD40, CD40 (gene 958) [14], 19.1 µM (active). Also, the AC50 was 19.8 µM (active) with CD69, CD69 (gene 969); 29.9 µM (active) in assay [15]; 32.1 µM (active) in [16]; 38.5 µM (active) in [17]. In addition, the result in assay [5], in [9] and in assay [11] was inactive.

With `OCCO`, the outcome in [1] was “inactive”; in [2] it was “inactive”; in the assay with CD40, CD40 (gene 958) [3], “inactive”; in [4], “inactive”; in [5] it was “inactive”; in assay [6], “inactive”. The outcome in assay [7], in assay [8], in assay [9], in assay [10], in [11] and in [12] was inactive. In addition, the outcome was “inactive” in assay [13]; “inactive” with CD38, CD38 (gene 952); “inactive” in the assay with CD40, CD40 (gene 958) [14]; “inactive” with CD69, CD69 (gene 969); “inactive” in assay [15]; “inactive” in [16].

Regarding `Clc1cc(Cl)c2c(c1)N=C1CCCCCN1C2`, the outcome in [1] is “inactive”; in [2], “inactive”; in the assay with CD40, CD40 (gene 958) [3] it was “inactive”; in assay [4] it was “inactive”; in assay [5], “inactive”; in assay [6] it was “inactive”. Also, the result in assay [7], in [8], in assay [9], in [10], in [11] and in [12] was inactive. Further, the outcome is “inactive” in assay [13]; “inactive” with CD38, CD38 (gene 952); “inactive” in the assay with CD40, CD40 (gene 958) [14]; “inactive” in the assay with CD69, CD69 (gene 969); “inactive” in assay [15]; “inactive” in assay [16]. Moreover, the outcome in assay [17] was inactive.

As to `OC12N=C(c3ccccc3)SC1Cc1cc(Cl)ccc12` (centres undefined), the outcome in assay [1], in assay [2], in [4], in assay [5], in assay [6] and in assay [8] was inactive. The outcome in assay [9] was “inactive”; in [10], “inactive”; in [11] it was “inactive”; in assay [12], “inactive”; with CD38, CD38 (gene 952) it was “inactive”; in the assay with CD69, CD69 (gene 969), “inactive”. Also, the outcome in assay [15] and in assay [16] was inactive. For the same molecule, the concentration at half-maximal activity (AC50) is 16.8 µM (active) in the assay with CD40, CD40 (gene 958) [3]; 25.3 µM (active) in assay [7]; 10.3 µM (active) in assay [13]; 20 µM (active) with CD40, CD40 (gene 958) [14].
